# Legend:
# Details in all cases: Compound Concentration (nM):1000
# TBK1 = tested on: TBK1
# TEC = tested on: TEC
# TESK1 = tested on: TESK1
# TGFBR1 = tested on: TGFBR1
# TGFBR2 = tested on: TGFBR2
# TIE1 = tested on: TIE1
# TIE2 = tested on: T1, TIE2
# T1 construct: gene TEK
# TLK1 = tested on: TLK1
# TLK2 = tested on: TLK2
# TNIK = tested on: TNIK
# 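Note: KINOMEscan scanMAX binding as percent activity remaining versus control; lower means stronger binding.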
Compound,Percent Control (TBK1),Percent Control (TEC),Percent Control (TESK1),Percent Control (TGFBR1),Percent Control (TGFBR2),Percent Control (TIE1),Percent Control (TIE2),Percent Control (TLK1),Percent Control (TLK2),Percent Control (TNIK)
Cl.O=C(Nc1ccc(Oc2ccc3[nH]c(NC(=O)c4ccco4)nc3c2)cc1)Nc1cc(C(F)(F)F)ccc1F [GW683134A],100%,100%,71%,91%,89%,1.1%,1.9%,100%,77%,100%
O=C(Nc1n[nH]c2nc(-c3ccc(O)cc3)c(Br)cc12)C1CC1 [SB-725317],86%,100%,100%,100%,100%,100%,100%,100%,100%,72%
Cc1cc(O)cc(C)c1/C=C/c1cncc(C(N)=O)c1 [GW435821X],100%,100%,100%,84%,81%,100%,100%,100%,100%,100%
COc1ccccc1-c1cc(/C=C2\C(=O)Nc3ncc(Br)cc32)cc(Br)c1O [GW442130X],100%,100%,100%,100%,87%,100%,95%,100%,100%,71%
CC(C)COC(=O)c1ccc2c(c1)/C(=C/Nc1ccc(S(N)(=O)=O)cc1)C(=O)N2 [GW416981X],17%,100%,100%,100%,42%,100%,100%,100%,95%,58%
COc1cc(C)c(N(C)C(=O)CN(C)C)cc1Nc1nc(Nc2cccc(F)c2C(N)=O)c2cc[nH]c2n1 [GSK2219385],69%,100%,92%,100%,100%,82%,100%,85%,100%,98%
CCc1ccc(Oc2nccc(-c3c(-c4ccc(F)cc4)ncn3C3CCNCC3)n2)cc1 [SB-242719],65%,100%,99%,96%,100%,100%,100%,91%,100%,66%
NS(=O)(=O)c1ccc(N/N=C2\C(=O)Nc3ccc(-c4cnco4)cc32)cc1 [GW276655],63%,100%,77%,100%,100%,73%,100%,96%,66%,26%
C[C@@H](Oc1cc(-n2cnc3ccc(OC4CCN(C)CC4)cc32)sc1C(N)=O)c1ccccc1Cl [GSK579289A],67%,99%,72%,100%,100%,52%,69%,81%,77%,75%
C/C(Nc1ccc(S(N)(=O)=O)cc1)=C1/C(=O)Nc2ccccc21 [GW335962X],75%,100%,100%,88%,100%,100%,100%,94%,65%,18%
